# Screens: PubChem, National Center for Advancing Translational Sciences (NCATS)
# Most compounds without a hit are left out; they make up all but 17% or so of the library.
# S2 tox = Viability Counterscreen for Primary qHTS for Inhibitors of ATXN expression; S2 cells (HEK-293 line with an ATXN2-luciferase reporter) viability, CellTiter-Fluor protease fluorescence, 24 h; Potency, µM (top dose mostly 56.7 µM), usual class: cytotoxic; hit rate 0.49% among 400,000; AID 651635, 2014; further: nearly all actives have a fitted effect of over 40% in size
# ATXN2 expr inh = Primary qHTS for Inhibitors of ATXN expression. HEK-293 ATXN2-luciferase reporter, luminescence, 24 h. Potency, µM (series often up to 57 µM), inactives show at the top dose activity change, negative = inhibition, hits mostly inhibitors. hit rate 0.72% among 360,000; further: on the % scale 0 is the no-effect control and ±100 the full control effect; nearly all actives have a fitted effect of over 55% in size
#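 qHTS (up to 57 uM final) was run with 24 h compound exposure of reporter cells at 37 °C. Each well was multiplexed: SteadyGlo luminescence measured ATXN2-luciferase expression after a fluorogenic Gly-Phe-AFC viability readout (25 uM final).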
# DT40 TDP1 no CPT = qHTS for Inhibitors of human tyrosyl-DNA phosphodiesterase 1 (TDP1): qHTS in cells in absence of CPT. DT40 Tdp1-/- hTDP1 cells, no CPT, ATP luminescence, 48 h. Potency, µM (doses to about 46.2 µM), inactives show top-dose activity change, negative = growth inhibition, most hits filed as inhibitors. hit rate 15% among 420,000. AID 686978, 2013; further: on the % scale 0 is the no-effect control and ±100 the full control effect; nearly all actives have a fitted effect of over 55% in size
#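 Chicken DT40 Tdp1-/- cells complemented with human TDP1, screened without camptothecin (DMSO vehicle only), 400 cells/well. Compounds pin-transferred, cells incubated at 37 °C for at least 48 hr. Growth read as ATP-dependent luminescence (CellTiter-Glo, 30 min at RT).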
# HepG2 tox = qHTS for Inhibitors of TGF-b: Cytotox Counterscreen. HepG2 CAGA-GFP viability, ATP luminescence, 18 h. Potency, µM (top dose mostly 46.1 µM), inactives show at the highest dose activity change, negative = cytotoxicity, actives largely listed as cytotoxic. hit rate 0.76% among 410,000. AID 588856, 2011
#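 HepG2 CAGA-GFP cells (1000/well, DMEM with 1% FBS) received compound, then TGF-beta at 500 pg/mL final, and were incubated 18 hours at 37 degrees C. Viability was read by CellTiter-Glo luminescence. Media-only wells were set as complete cell-killing and DMSO as no toxicity.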
# TDP1 cell CPT = qHTS for Inhibitors of human tyrosyl-DNA phosphodiesterase 1 (TDP1): qHTS in cells in presence of CPT. AID 686979, 2013. Potency, µM (highest dose often 46.2 µM), inactives show at the highest dose activity change, negative = growth inhibition, hits mostly inhibitors. chicken DT40 Tdp1-/-;hTDP1 cells + 20 nM CPT, ATP luminescence, 48 h. hit rate 12% among 420,000; further: on the % scale 0 is the no-effect control and ±100 the full control effect; nearly all actives have a fitted effect of over 55% in size
#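 Cell growth measured by CellTiter-Glo luminescence after a minimum 48 h, 37 C compound exposure with 20 nM CPT in Tdp1-knockout DT40 cells stably expressing hTDP1, seeded 400/well; qHTS titration format.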
# TGFb inhibitor = qHTS for Inhibitors of TGF-b; hit rate 1.2% among 410,000; Potency, µM (doses to about 46.1 µM), for inactives: at the top dose activity, negative = inhibition, most hits filed as inhibitors; HepG2 CAGA-GFP TGF-b/SMAD3 reporter, GFP fluorescence, 18 h; TGF-beta stimulated, 500 pg/mL final; further: on the % scale 0 is the no-effect control and ±100 the full control effect; nearly all actives have a fitted effect of over 65% in size
#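 First, reporter cells (HEPG2 CAGA-GFP) rested 2 h at 37 degrees C. Next, compounds were pinned in and TGF-beta added to 500 pg/mL final. After 18 h, GFP was imaged per cell and summed per well.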
# * marks the source's active call; other numbers are inactive results; i = inactive; u = inconclusive; x = not tested or not shown. The call rests on the fitted dose curve; in most records, active means well fitted curve in the direction sought with a large enough effect; inconclusive means small, poorly fitted or top-dose-only effect, or another doubt; inactive means no such curve, though single readings can be large; an effect the other way counts as inactive or inconclusive. Potency means the concentration at half of the fitted maximal effect.
SMILES,S2 tox,ATXN2 expr inh,DT40 TDP1 no CPT,HepG2 tox,TDP1 cell CPT,TGFb inhibitor
O=C(NC1CCN(Cc2ccccc2)CC1)c1ccccc1OCc1ccccc1,i,x,7.3µM*,-55%,u,-31%
COc1cc(C(=O)N2CCCCC2c2cc(C(=O)Nc3ccccc3Cl)no2)cc(OC)c1C (stereo unspecified),i,-8%,18µM*,-29%,u,u
CCCN(CCC)Cc1c(C(=O)N/N=C/c2ccsc2)nnn1-c1nonc1N,i,-1%,u,-37%,-3%,u
CCOc1ccc(CCNC(=O)c2nn(C)c3c2CSc2ccccc2-3)cc1,x,x,u,-20%,16µM*,u
O=C(Nc1ccccc1)C1=C[C@@H](c2coc3ccccc3c2=O)C[C@@H](OCCCCO)O1,i,-4%,9.2µM*,-14%,u,u
CCCOCc1cc(CN2CCN(c3ccccc3OC)CC2)c(O)c2ncccc12,x,x,2.9µM*,11µM*,4.6µM*,2µM*
Cc1ccccc1CSCC(=O)N/N=C/c1cccs1,i,9%,u,-18%,u,1%
O=C1CCN(Cc2ccccc2)CCN1[C@H](COc1ccccc1)Cc1ccccc1,u,-26%,21µM*,-10%,21µM*,u
COc1cc(OC)c2ccc(=O)oc2c1C(CC(=O)N1CCCC(C)C1)c1ccc2c(c1)OCO2 (stereo unspecified),u,-6%,u,0%,u,-13%
N#C/C(=C/c1ccc(O)c(O)c1)C(=O)NCc1ccc(Cl)cc1,i,0%,u,-56%,26µM*,-17%
CCOc1ccccc1CNC(=O)c1ccc(-c2nc(CSc3ccc(C)cc3)c(C)o2)cc1,i,-5%,13µM*,-14%,9.2µM*,1%
COc1ccc(C(=O)NCCOc2cccc(Oc3ccccc3)c2)cc1OC,i,-22%,12µM*,0%,u,-22%
COc1ccc(OC)c(-c2cc(C(=O)Nc3c(C)nn(Cc4ccccc4C)c3C)no2)c1,i,-24%,10µM*,-25%,10µM*,-10%
COCc1cc(=O)[nH]c(Nc2nc3ccccc3o2)n1,u,u,8.9µM*,-32%,10µM*,u
CCC(C)(C#CCN1CCCCC1)OCCC#N (stereo unspecified),i,2%,3%,7%,-28%,u
CCCn1c(N)c(N(CCOC)C(=O)c2cccc(S(=O)(=O)N3CCCc4ccccc43)c2)c(=O)[nH]c1=O,i,7%,u,0%,u,-7%
COc1cc(C2CC(=O)Nc3c2c(C)nn3-c2nncc(-c3ccc(C)cc3)n2)cc(OC)c1OC (stereo unspecified),i,-12%,-14%,-27%,-16%,u
Cc1cccc(Oc2ccc(NC(=O)C3=CC=CN4CCS(=O)(=O)N=C34)cc2)c1,i,-13%,-1%,-1%,u,-5%
CN(C)C(CNc1ncnc2sccc12)c1ccccc1 (stereo unspecified),i,3%,u,0%,-24%,-1%
CCc1ccccc1Nc1nn2c(=O)c3ccc(C(=O)NCc4ccc(C)cc4)cc3nc2s1,u,u,8.2µM*,-22%,u,-13%
CC(C)C[C@@H](CN1CCC[C@H]1CN1C(=O)C(=O)NC[C@@H]1Cc1ccccc1)N1C[C@H](Cc2ccc(O)cc2)N(CC2CCCCC2)C(=O)C1=O,u,0%,u,x,u,x
O=C(Nc1ccc(Cl)cc1)NC1CCCC1Cc1ccco1 (stereo unspecified),i,9%,u,-16%,-20%,u
